For experiment [1], the target named is T1, Aspartate--tRNA(Asp/Asn) ligase (Mycobacterium tuberculosis (strain ATCC 25618 / H37Rv)) (UniProt P9WFW3). Also: in the data most compounds retested in dose-response had high values.
T1 sequence (whole entry): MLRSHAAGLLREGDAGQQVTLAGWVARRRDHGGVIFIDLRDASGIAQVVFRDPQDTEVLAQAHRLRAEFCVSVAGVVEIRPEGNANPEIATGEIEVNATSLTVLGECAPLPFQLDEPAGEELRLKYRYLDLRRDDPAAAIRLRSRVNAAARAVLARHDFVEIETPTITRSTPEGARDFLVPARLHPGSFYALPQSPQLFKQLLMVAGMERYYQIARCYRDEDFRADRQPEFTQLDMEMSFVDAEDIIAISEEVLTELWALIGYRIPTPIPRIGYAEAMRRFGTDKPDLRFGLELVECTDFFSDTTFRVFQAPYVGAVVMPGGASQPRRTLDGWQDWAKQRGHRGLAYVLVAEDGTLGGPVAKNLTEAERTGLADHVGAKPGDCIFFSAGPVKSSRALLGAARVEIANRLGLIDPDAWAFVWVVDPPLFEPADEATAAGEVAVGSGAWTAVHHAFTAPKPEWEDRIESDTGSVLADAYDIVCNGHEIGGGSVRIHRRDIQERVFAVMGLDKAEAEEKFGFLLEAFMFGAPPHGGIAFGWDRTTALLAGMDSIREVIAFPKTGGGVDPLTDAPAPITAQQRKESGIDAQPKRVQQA
Description: Assay for Asp RNA synthetase-1 from Mycobacterium tuberculosis. The class given is functional. The arrangement: scale not given: direction of the effect not stated beside the values. The following applies: 30 µM.

The target in experiment [2] is Shiga toxin 2 (Escherichia coli O157:H7) (UniProt P09385+P09386). The experiment is described as follows: E. coli 0.157:H7 Shiga Toxin SOP - stx2 screening assay. The class given is functional. On the set-up: scale not given: direction of the effect not stated beside the values. The following applies: 30 µM.

Each structure is given as a SMILES string.

As to `O=C(NCC1CC1)C1CN(C(=O)c2ccncc2)CC12CCOCC2` (centres undefined), the Percent Effect in experiment [1] is 3.22%; in experiment [2], -21.5%.

In the case of `NC(=O)N1CC[C@H](O)[C@@H]1Cc1cccnc1`, the Percent Effect came out at 1.51% in experiment [1] and 0.815% in experiment [2].

Take `COc1ccc(NC(=O)c2ccc[nH]2)c(N2CCN(C(C)=O)CC2)n1`: the figures for the Percent Effect in experiment [1] and in experiment [2] were 1.11% and 0.954%, respectively.

For the molecule `COc1ccc2c(c1)C1(CCN(Cc3ccoc3)CC1)N(C)CC2`, the Percent Effect in experiment [1] is 0.685%; in experiment [2], -9.8%.

As to `O=C(CCc1cnn(-c2ccccc2)c1)N1CCCC(n2cccn2)C1` (centres undefined), the results for the Percent Effect in experiment [1] and in experiment [2] were -0.589% and 26.2%, respectively.

Regarding `Cc1cc(N2CCC(CC(N)=O)CC2)nc(-c2ccncc2)n1`, the Percent Effect in experiment [1] was 6.11%; in experiment [2], 0.525%.

Regarding `Cc1ncc(CNC(=O)CCOc2ccccc2)c(C2CCCN2C)n1` (centres undefined), the results for the Percent Effect in experiment [1] and in experiment [2] were 5.05% and -10.2%, respectively.

As to `Cc1cc(NC(=O)CCN(CC2CCOC2)C2CC2)no1` (centres undefined), the Percent Effect is -6.8% in experiment [1] and -16.3% in experiment [2].

With `O=c1[nH]c2nc(N3CCSCC3)ncc2c(=O)n1-c1cccc(F)c1`, the Percent Effect was 13.7% in experiment [1] and -14.3% in experiment [2].

Take `CCOc1ccc(S(=O)(=O)NCc2cccnc2N(C)C)cc1`: the Percent Effect in experiment [1] was 1.46%; in experiment [2] it was -16.7%.

On to `CCn1nccc1CNC(=O)C1CC1`, for which the values for the Percent Effect in experiment [1] and in experiment [2] were 11% and -39.4%, respectively.

`CCn1ccnc1CN(C)CC1CCCN1c1cccnn1` (centres undefined): the Percent Effect in experiment [1] was 7.69%; in experiment [2] it was -26.1%.

As to `c1ncn(CC2CCCCN2Cc2csc(C3CCCC3)n2)n1` (centres undefined), the values for the Percent Effect in experiment [1] and in experiment [2] were -7.74% and -35.6%, respectively.

Regarding `CCOC(=O)N1CCN(C(=O)c2sc(-c3ccccc3F)nc2C)CC1`, the Percent Effect is 3.76% in experiment [1] and -8.58% in experiment [2].

Take `Cc1ccc(N2CCCC(NCC(=O)NCC3CC3)C2)nn1` (centres undefined): the figures for the Percent Effect in experiment [1] and in experiment [2] were -5.2% and -32.6%, respectively.

`CN(C)S(=O)(=O)c1ccc(CN2CCCC2CO)o1` (centres undefined): the Percent Effect in experiment [1] is -0.169%; in experiment [2], 24%.

In the case of `COC[C@@H]1CC[C@H]2[C@H](CCN2S(=O)(=O)c2ccc(OC)cc2)O1`, the Percent Effect in experiment [1] is -2.58%; in experiment [2], 1.36%.

Turning to `NC(=O)NCC1CCCCN1C(=O)c1cccc(C(F)(F)F)c1` (centres undefined), the Percent Effect was determined as 2.58% in experiment [1] and 11.1% in experiment [2].

Consider `Cc1cc(=O)n(CC(=O)NCC2CCCO2)c(-c2ccc(F)cc2)n1` (centres undefined), for which the Percent Effect in experiment [1] was 5.94%; in experiment [2] it was -51.4%.

In the case of `CCC(CC)c1cc(CNC(=O)N2CCCC(N(C)C)C2)on1` (centres undefined), the values for the Percent Effect in experiment [1] and in experiment [2] were -1.74% and 9.62%, respectively.

Regarding `CCc1n[nH]c(C2CN(C(=O)c3cnc[nH]3)CCO2)n1` (centres undefined), the Percent Effect was -1.76% in experiment [1] and 27.7% in experiment [2].

Take `Cc1ccc(CN2CC(C(=O)Nc3ccccc3)C3(CCOCC3)C2)s1` (centres undefined): the Percent Effect was 8.04% in experiment [1] and -1.18% in experiment [2].

As for `COc1c(C2CCCN2Cc2csc(C(C)C)n2)c(C)nn1C` (centres undefined), the results for the Percent Effect in experiment [1] and in experiment [2] were -1.4% and -10.7%, respectively.

For the molecule `COc1cccc(N2CCN(CC(O)c3cc(C)ccc3C)CC2)c1` (centres undefined), the Percent Effect in experiment [1] was 9.16%; in experiment [2], -19.7%.

For the molecule `CCOCC1CN(S(C)(=O)=O)Cc2cnn(CC3CCOCC3)c21` (centres undefined), the Percent Effect in experiment [1] was 5.17%; in experiment [2], -7.39%.

Regarding `COc1ncccc1CNC(=O)NC1CCOc2ccccc21` (centres undefined), the Percent Effect in experiment [1] was -1.92%; in experiment [2], -19.2%.

With `O=C(c1cc(C2CC2)on1)N1CCCC(n2cncn2)C1` (centres undefined), the Percent Effect in experiment [1] was -0.789%; in experiment [2], -16.7%.

In the case of `Cc1ccc(C(=O)O)cc1S(=O)(=O)Nc1nn(-c2ccccc2)cc1C`, the Percent Effect in experiment [1] is 5.61%; in experiment [2] it was 3.87%.

As to `CC(C)c1nnc2n1CC(CNCc1ccncc1)CC2` (centres undefined), the Percent Effect in experiment [1] was -2.34%; in experiment [2], -14.7%.

In the case of `COC(=O)c1cc(OCC2CCC2)cc(C(=O)N[C@@H]2CNCC[C@H]2O)c1`, the Percent Effect is 6.47% in experiment [1] and -42.6% in experiment [2].

`CN1CC2(CCN(Cc3ccoc3)CC2)COc2ccccc2S1(=O)=O`: the Percent Effect was -0.268% in experiment [1] and -18.6% in experiment [2].

In the case of `OCCn1cc(CN2CCN(CCOc3ccccc3)CC2)cn1`, the Percent Effect in experiment [1] was determined as 0.728%; in experiment [2], 13.3%.

With `Cc1ccc(CNC2CCN(CCc3ccncc3)CC2)s1`, the Percent Effect was -2.55% in experiment [1] and -53.8% in experiment [2].

For `O=C(C1CC1)N1CCC(c2nc(O)c3c(n2)CCN(C2CCCC2)C3)C1` (centres undefined), the values for the Percent Effect in experiment [1] and in experiment [2] were -2.25% and -11.5%, respectively.

Regarding `Cc1cnn(C2CCCN(C(=O)C3=NN(C)C(=O)CC3)C2)c1` (centres undefined), the Percent Effect stood at 3.95% in experiment [1] and 3.74% in experiment [2].

Turning to `CC(Nc1cccc(CN2CCOC2=O)c1)C(=O)N1CCNC1=O` (centres undefined), the Percent Effect in experiment [1] was -0.922%; in experiment [2] it was -28.6%.

Turning to `CN(Cc1cn2c(n1)CN(C1CCOC1)CC2)Cc1ccco1` (centres undefined), the Percent Effect was 4.4% in experiment [1] and -24.2% in experiment [2].

For `Cc1cc(-c2cnn(CCNC(=O)C3CCCO3)c2C2CC2)on1` (centres undefined), the Percent Effect was -4.09% in experiment [1] and 7.9% in experiment [2].

Regarding `Cc1cnnn1Cc1ncn2c1CN(Cc1cccs1)CCC2`, the Percent Effect in experiment [1] was -1.27%; in experiment [2] it was -3.58%.

Regarding `CCc1nc(C2CCCN(C(=O)c3cccc4cn[nH]c34)C2)no1` (centres undefined), the Percent Effect in experiment [1] stood at 4.75%; in experiment [2] it was 29.8%.

As for `O=S(=O)(NC1=NCN(CCc2cccs2)CN1)c1ccc(F)cc1`, the Percent Effect in experiment [1] is -0.523%; in experiment [2], -18.8%.

Regarding `CCN1CCN(c2ccc(CNC(=O)c3c(C)noc3C)cn2)CC1`, the Percent Effect in experiment [1] is -3.84%; in experiment [2] it was -40.9%.
